# The whole screen tested about 310,000 compounds, of which about 14,000 (4.5%) showed an effect of 50% or more. Effects have a minus sign here. The entries come from a sample that favours strong results as a whole.
# Biological target: human ether-à-go-go-related gene (hERG) potassium channel (human, UniProt Q12809)
# Assay: primary screen, population patch clamp on CHO cells stably expressing hERG; higher = less effect of the substance
# 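Note: peak tail current of the secondary pulse compared with the same well before compound.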
# Sequence of human ether-à-go-go-related gene (hERG) potassium channel (Q12809 whole entry, looked up): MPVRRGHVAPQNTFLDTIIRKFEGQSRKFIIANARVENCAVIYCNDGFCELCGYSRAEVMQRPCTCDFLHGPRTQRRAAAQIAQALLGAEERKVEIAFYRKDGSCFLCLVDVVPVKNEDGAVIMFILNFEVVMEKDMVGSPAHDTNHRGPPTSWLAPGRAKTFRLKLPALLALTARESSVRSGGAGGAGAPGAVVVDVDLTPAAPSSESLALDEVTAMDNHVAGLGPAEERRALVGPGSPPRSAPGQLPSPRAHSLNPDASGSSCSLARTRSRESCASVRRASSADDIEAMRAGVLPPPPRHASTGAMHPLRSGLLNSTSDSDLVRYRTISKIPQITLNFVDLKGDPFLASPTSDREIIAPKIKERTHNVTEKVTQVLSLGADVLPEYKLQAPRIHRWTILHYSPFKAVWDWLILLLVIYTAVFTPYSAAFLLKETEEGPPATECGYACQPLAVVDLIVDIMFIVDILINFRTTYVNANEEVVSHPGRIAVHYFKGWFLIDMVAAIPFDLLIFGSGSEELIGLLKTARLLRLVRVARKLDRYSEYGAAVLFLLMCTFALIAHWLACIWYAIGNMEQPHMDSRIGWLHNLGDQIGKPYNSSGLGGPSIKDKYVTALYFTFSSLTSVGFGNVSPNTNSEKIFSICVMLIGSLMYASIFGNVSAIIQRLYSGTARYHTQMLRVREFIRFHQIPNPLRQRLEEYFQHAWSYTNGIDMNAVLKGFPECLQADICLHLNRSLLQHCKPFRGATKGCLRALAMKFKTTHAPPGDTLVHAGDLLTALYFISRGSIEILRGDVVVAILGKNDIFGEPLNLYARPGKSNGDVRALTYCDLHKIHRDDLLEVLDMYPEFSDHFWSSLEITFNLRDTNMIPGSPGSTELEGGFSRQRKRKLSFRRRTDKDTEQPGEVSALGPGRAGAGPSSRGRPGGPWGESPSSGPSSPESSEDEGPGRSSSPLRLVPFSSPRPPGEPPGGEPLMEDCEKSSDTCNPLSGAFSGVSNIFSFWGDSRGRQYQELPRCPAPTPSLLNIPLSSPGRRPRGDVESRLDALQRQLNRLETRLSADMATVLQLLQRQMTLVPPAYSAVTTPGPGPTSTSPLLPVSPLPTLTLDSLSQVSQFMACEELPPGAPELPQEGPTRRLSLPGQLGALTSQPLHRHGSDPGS
row,Structure (SMILES),"hERG current change (%, negative = inhibition) at 10uM [%]"
1,CCCNC(=O)C1(CC2CC(c3ccccc3)=NO2)CCN(C(=O)C2(C)CC2)CC1 (centres unmarked),-17
2,COc1ccc(S(=O)(=O)N2CCC(C(=O)NCC3CCCO3)CC2)cc1C (centres unmarked),9.95
3,CCCCCCn1c(CN2CCN(Cc3ccccc3)CC2)nc2c1c(=O)n(C)c(=O)n2C,-71.8
4,O=C(Cn1cnc2sc(-c3ccccc3)cc2c1=O)NCc1ccco1,-3.75
5,Cc1[nH]nc2c1C1(C(=O)Nc3ccc([N+](=O)[O-])cc31)C(C#N)=C(N)O2 (centres unmarked),24.9
6,CCCCCc1cc(=O)oc2c(C(CCN3CCN(c4ccccc4)CC3)c3ccc4c(c3)OCO4)c(OC)cc(OC)c12 (centres unmarked),18.7
7,CCc1ccccc1NC(=O)CSc1n[nH]c(C)c1[N+](=O)[O-],-8.12
8,CCCCOc1ccc(C(=O)NCC(=O)OC2CCOC2=O)cc1 (centres unmarked),4.84
9,O=C(Cn1nc(Cc2cccnc2)c2ccccc2c1=O)NCc1ccc2c(c1)OCO2,-25.8
10,COc1ccccc1-c1ccc(SCC(=O)NC2CCCC2)nn1,-24.5
11,CC(C)CCNC(=O)c1cc(-c2cccs2)nc2ccccc12,5.1
12,CCOC(=O)c1ccc(NC(=O)c2cc(C)nn2-c2ccccc2)cc1,-7.01
13,CCOC(=O)N1CCN(C(=O)c2cnn3c(C(F)F)cc(-c4ccc(C)cc4)nc23)CC1,-0.653
14,Cc1ccc(CN2CC(C(=O)N3CCN(S(=O)(=O)c4ccc(C)cc4C)CC3)CC2=O)cc1 (centres unmarked),-28.2
15,CC(C)c1csc(CN2CCN(Cc3ccccc3)C(CCO)C2)n1 (centres unmarked),-26.3
16,O=C(NCCCN1CCOCC1)c1sc2cc([N+](=O)[O-])ccc2c1Cl,-54
17,O=C(COC(=O)CNC(=O)c1ccco1)Nc1ncc(Cl)cc1Cl,7.02
18,Cl.O=C(Cc1ccc(Cl)cc1)NCCN1CCCC1,-21.9
19,Cc1ccc(C(c2sc3nc(C)nn3c2O)N2CCN(c3ccc(F)cc3)CC2)cc1 (centres unmarked),-65.2

row,Structure (SMILES),"hERG current change (%, negative = inhibition) at 10uM [%]"
1,C#CCOCCOCCOCCNc1nc(N2CCN(C(=O)CCCCCCCCCCNC(=O)Cn3cc(C[C@@H](C)O)nn3)CC2)nc(N2CCN(C(=O)CCCCCCCCCCNC(=O)[C@H](CCCN=C(N)N)n3cc(C[C@@H](C)CC)nn3)CC2)n1,3.82
2,O=C(C1=C[C@H](c2ccc3c(c2)OCO3)C[C@H](OCCCCO)O1)N1CCOCC1,-1.14
3,CC(=O)c1ccc(OCc2cc(=O)n3ccsc3n2)cc1,-1.4
4,COc1cc(CC(=O)OCC(=O)Nc2cc([N+](=O)[O-])ccc2Cl)cc(OC)c1OC,-50
5,CCOc1ccccc1OCC(=O)Nc1c(C)n(C)n(-c2ccccc2)c1=O,-6.05
6,CC1(C)CC(=O)C=C(c2ccc3[nH]ccc3c2)C1,1.61
7,COc1ccc2[nH]c3c(=O)n(CCc4ccccc4)cnc3c2c1,-6.62
8,COc1ccc(-c2nc3cc(C)ccn3c2NCc2ccc3c(c2)OCO3)cc1,-67.5
9,CCOC(=O)C1(Cc2ccccc2C(F)(F)F)CCN(C2CCN(C(C)=O)CC2)CC1,-18.6
10,CCCn1c(CN2CCCCC2C)nc2c1c(=O)n(C)c(=O)n2C (centres unmarked),3.04
11,Cc1cccc(C(=O)N2CCN(CCNC(=O)C(=O)Nc3ccc(F)cc3)CC2)c1,-38.8
12,O=C(CNC(=O)c1cccs1)NCC(=O)OCc1ccc(Cl)cc1,-17.5
13,C=CCNC(=O)C1CCN(c2cc(C)nc(-c3ccccc3)n2)CC1,-58.2
14,Cc1ccc(CN2CCCC(C(=O)c3cccc(C(F)(F)F)c3)C2)o1 (centres unmarked),-19.3
15,CN1CCN(c2ccc(S(=O)(=O)N3CCCCC3)cc2NC(=O)COc2cccc(Cl)c2)CC1,-49.1
16,O=C(NCCCN1CCOCC1)c1sc2ccccc2c1Cl,-9.81
17,Cc1csc2ncnc(NC3CCN(Cc4ccccc4)CC3)c12,-65.5
18,Cc1ccc(CN2CCC(NC(=O)c3ccccc3)CC2)cc1,-75
19,CC(=O)N1CCc2c(sc(NC(=O)C3CCCN3S(=O)(=O)c3cccs3)c2C(N)=O)C1 (centres unmarked),-2.88

row,Structure (SMILES),"hERG current change (%, negative = inhibition) at 10uM [%]"
1,CSc1ccc(CN(C)C(=O)CNC(=O)CNS(=O)(=O)c2ccc(C)c(C)c2)cc1,-24.1
2,Cl.c1ccc(CN2CCC3(CCCc4ccccc43)CC2)cc1,-69.6
3,CCOc1ccccc1NC(=O)C1CCCN1C(=O)c1cccs1 (centres unmarked),7.83
4,CCc1cccc(C)c1NC(=O)CCOc1ccccc1,3.79
5,CO/N=C/c1cccn1-c1nccc(OC)c1C#N,19.1
6,O=C(c1cc([N+](=O)[O-])cc([N+](=O)[O-])c1)N1CCCc2ccccc21,-16.3
7,Cc1onc(-c2c(Cl)cccc2Cl)c1C(=O)NC(=S)N1CCOCC1,6
8,O=S(=O)(c1ccc(F)cc1)N1CCC2(CC1)OCCN2S(=O)(=O)c1cccs1,-10.9
9,O=c1cc(CN2CCN(C/C=C/c3ccccc3)CC2)c2cc(O)ccc2o1,-77.5
10,CCC(NC(=O)c1ccccc1O)c1ccccc1 (centres unmarked),-33.3
11,CCn1c(CNC(=O)c2cccc(C)c2)nnc1SCC(=O)Nc1nnc(C)s1,15.4
12,Cc1cc(C)nc(N2Cc3ccccc3C2=N)n1,-56
13,Cl.O=C(NCCN1CCCC1)c1ccc(Br)cc1,-11.9
14,COc1cc(NC(=S)NC2CC2)c(OC)cc1Cl,-1.86
15,COc1ccc(NC(=O)COc2ccc(CNCCCN3CCOCC3)cc2OC)cc1.Cl,0.185
16,COc1cc(NC(=O)C23CC4CC(C2)CC(n2nnc(C)n2)(C4)C3)c(OC)cc1Cl,4.76
17,O=C(NC1CCN(Cc2ccccc2)CC1)c1ccc(Oc2cc(Cl)cc(Cl)c2)o1,-6.95
18,Cc1cccc(C(C)(C)C)c1OCCOCCN1CCCC1,-20.6

# — article PMC4336329 (PLoS ONE, 2015)
